Shown are actives, neighbours in structure and some others; about 8.7% of the full set was active somewhere.
PostGolgi yeast: growth inhibition of a yeast mutant, post-Golgi transport screen | post-Golgi transport phenotypic cell assay | 98,000 tested, 0.9% active | inhibition, % at 10 µM;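 further: yeast cells grown in 1536-well plates; yeast grown about 18 h at 30C before absorbance read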
PostGolgi ctrl: yeast control strain growth, post-Golgi counter-screen. inhibition, % at 10 µM. 98,000 tested, 5% active. efflux-deficient yeast background strain, growth absorbance A615, 16 h
TNAP act DEA: human TNAP activation, intermediate phosphate acceptor; purified TNAP, CDP-star luminescence, 100 mM DEA, 30 min; active compounds read high; scale: 0 levamisole-inhibited, 1 vehicle-only enzyme; 64,000 tested, under 10 active; activation factor at 20 µM; AID 813;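 active means activation factor of at least 2 at 20 µM, relative to controls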
Cav32 inh: inhibitors of human Cav3.2 T-type calcium channel; 100,000 tested, 4% active; AID 449739; O95180; Cav3.2-expressing cells, Fluo-4 calcium fluorescence FDSS; active compounds read low; B-score at 10 µM;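 active means single-dose well whose peak fluorescence ratio is a statistical outlier from its plate by either plate-standardised score or position-corrected B-score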
Target sequence (O95180 whole entry, looked up): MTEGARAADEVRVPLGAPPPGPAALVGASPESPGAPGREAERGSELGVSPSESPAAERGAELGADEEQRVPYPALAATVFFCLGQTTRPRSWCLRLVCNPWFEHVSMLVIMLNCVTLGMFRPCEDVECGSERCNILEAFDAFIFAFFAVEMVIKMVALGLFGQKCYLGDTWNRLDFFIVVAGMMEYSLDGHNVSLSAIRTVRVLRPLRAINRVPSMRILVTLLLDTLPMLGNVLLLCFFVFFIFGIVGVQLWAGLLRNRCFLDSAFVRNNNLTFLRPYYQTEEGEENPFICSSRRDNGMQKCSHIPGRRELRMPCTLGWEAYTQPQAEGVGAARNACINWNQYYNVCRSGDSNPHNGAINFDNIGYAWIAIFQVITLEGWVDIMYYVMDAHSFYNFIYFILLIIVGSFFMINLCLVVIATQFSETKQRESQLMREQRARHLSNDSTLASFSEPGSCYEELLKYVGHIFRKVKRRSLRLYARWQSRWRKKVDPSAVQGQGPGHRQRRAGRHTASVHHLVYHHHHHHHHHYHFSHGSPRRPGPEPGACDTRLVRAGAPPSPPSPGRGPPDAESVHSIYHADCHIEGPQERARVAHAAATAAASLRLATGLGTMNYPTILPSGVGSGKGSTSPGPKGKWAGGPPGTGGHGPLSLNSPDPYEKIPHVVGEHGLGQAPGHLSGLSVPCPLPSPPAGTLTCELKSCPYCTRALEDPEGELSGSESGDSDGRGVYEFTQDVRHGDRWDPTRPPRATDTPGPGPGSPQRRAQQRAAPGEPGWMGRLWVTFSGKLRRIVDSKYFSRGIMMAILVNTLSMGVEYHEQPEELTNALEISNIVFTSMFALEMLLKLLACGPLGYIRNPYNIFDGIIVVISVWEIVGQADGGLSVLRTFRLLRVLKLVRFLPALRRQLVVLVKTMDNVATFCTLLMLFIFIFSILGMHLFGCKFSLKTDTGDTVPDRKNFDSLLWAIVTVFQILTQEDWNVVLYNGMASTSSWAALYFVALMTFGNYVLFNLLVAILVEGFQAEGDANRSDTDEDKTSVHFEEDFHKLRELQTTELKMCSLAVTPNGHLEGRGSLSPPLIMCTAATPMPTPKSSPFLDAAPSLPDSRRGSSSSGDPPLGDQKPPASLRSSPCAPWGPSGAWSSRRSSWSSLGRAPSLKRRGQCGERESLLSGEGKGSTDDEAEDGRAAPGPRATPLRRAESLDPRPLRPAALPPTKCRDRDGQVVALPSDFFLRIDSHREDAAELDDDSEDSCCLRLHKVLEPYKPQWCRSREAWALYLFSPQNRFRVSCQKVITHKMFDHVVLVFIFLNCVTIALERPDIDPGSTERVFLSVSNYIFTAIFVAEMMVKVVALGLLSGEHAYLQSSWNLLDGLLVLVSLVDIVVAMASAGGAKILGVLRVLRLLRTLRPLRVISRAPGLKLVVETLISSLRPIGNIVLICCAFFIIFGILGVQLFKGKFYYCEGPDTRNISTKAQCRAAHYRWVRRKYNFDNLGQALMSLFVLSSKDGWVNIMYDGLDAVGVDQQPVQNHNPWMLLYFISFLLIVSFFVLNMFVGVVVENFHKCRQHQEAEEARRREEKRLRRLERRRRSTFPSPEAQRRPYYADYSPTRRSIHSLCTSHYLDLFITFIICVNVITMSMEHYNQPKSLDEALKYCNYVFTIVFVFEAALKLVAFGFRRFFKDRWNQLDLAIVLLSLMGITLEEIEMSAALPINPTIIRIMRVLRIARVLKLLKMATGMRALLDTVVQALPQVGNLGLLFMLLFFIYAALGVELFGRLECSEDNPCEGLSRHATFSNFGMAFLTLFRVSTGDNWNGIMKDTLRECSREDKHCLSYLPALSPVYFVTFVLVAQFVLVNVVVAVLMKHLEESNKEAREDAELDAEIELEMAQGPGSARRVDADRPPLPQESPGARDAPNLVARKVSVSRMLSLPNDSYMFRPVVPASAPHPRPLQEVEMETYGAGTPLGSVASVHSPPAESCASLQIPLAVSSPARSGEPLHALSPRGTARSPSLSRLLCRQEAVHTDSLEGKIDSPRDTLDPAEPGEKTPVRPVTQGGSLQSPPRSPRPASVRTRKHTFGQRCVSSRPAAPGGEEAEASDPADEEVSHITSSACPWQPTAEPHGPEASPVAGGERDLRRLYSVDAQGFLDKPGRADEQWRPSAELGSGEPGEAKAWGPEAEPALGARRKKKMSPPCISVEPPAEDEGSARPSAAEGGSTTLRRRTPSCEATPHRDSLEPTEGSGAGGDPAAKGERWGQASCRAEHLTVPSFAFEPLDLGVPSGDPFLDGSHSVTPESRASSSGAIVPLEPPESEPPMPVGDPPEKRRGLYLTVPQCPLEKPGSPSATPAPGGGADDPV
Smad3 inh: inhibitors of human Smad3 transcription factor binding; AID 630; inhibition, % at 25 µM; P84022; TR-FRET Smad3/Dy647-FoxH1 peptide binding, europium anti-His; 88,000 tested, 0.29% active;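 active means compounds that reduce the energy-transfer binding signal between the protein and its labelled peptide by more than half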;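 further: 0% = Smad3 plus labelled peptide maximal FRET and 100% = peptide-only background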
DAT uptake mod: modulates human dopamine transporter uptake under cocaine. 110,000 tested, 1.3% active. Q01959. LLC-PK1 hDAT cells, [14C]-dopamine uptake with cocaine IC80; actives deviate in either direction. B-score at 10 µM;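 active means Z score or B-score, a plate-position-corrected score, falls beyond the plate's 99.7% confidence bounds, in either direction; inactive means both scores lie inside the 99.7% bounds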;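 further: scored against the spread of the other compound wells on the same plate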
Active calls of the source: *. Unless noted, no stated cut-off is given here; in the data, active means inhibition above about 30%; inactive means the rest.

How did C=CCOc1ccc(/C(O)=C2\C(=O)C(=O)N(CCOC)C2c2cccnc2)cc1 (stereo not given) do in these assays?
PostGolgi yeast: -2; PostGolgi ctrl: -2; TNAP act DEA: 1; Cav32 inh: -0.1; Smad3 inh: 6; DAT uptake mod: -0.067

Results for CN(CCOc1ccccc1)S(=O)(=O)c1ccc2oc3ccccc3c2c1 ?
PostGolgi yeast: -2; PostGolgi ctrl: 18; Cav32 inh: -5.4*; DAT uptake mod: -0.79

How did COc1ccc(C(c2nnnn2Cc2cccs2)N2CCN(c3ccccc3F)CC2)cc1OC (stereo not given) do in these assays?
PostGolgi yeast: -4; PostGolgi ctrl: 4; TNAP act DEA: 1; Cav32 inh: -3; Smad3 inh: 11; DAT uptake mod: -0.53

How did COCC(=O)N(Cc1ccccc1)c1ccccn1 do in these assays?
PostGolgi yeast: 2; PostGolgi ctrl: 16; TNAP act DEA: 0.9; Cav32 inh: -0.28; Smad3 inh: 5; DAT uptake mod: 0.41

Results for Cc1ccc(C(=O)c2coc3c2C(=O)C(=O)c2ccccc2-3)cc1 ?
PostGolgi yeast: 81*; PostGolgi ctrl: 70*; Cav32 inh: -2.9; Smad3 inh: 7; DAT uptake mod: 0.098

How did O=C(Cn1[nH]c(=O)c2ccccc2c1=O)OCC(=O)N(Cc1ccccc1)Cc1ccccc1 do in these assays?
PostGolgi yeast: -3; PostGolgi ctrl: 4; Cav32 inh: -4.4*; Smad3 inh: 0; DAT uptake mod: 0.45

Results for COc1ccc([N+](=O)[O-])cc1NC1CCCCC1 ?
PostGolgi yeast: -2; PostGolgi ctrl: 12; Cav32 inh: -5*; DAT uptake mod: -0.2

Results for CCC(Sc1nc(-c2ccccc2)c(C#N)c(=O)[nH]1)C(=O)Nc1nnc(C)s1 (stereo not given) ?
PostGolgi yeast: 19; PostGolgi ctrl: 0; Cav32 inh: 0.13; DAT uptake mod: -0.45

How did O=C(NCc1cccnc1)c1nnc(Cc2ccc(F)cc2)o1 do in these assays?
PostGolgi yeast: 8; PostGolgi ctrl: 40*; TNAP act DEA: 0.9; Smad3 inh: -11

How did CCOC(=O)/C(C#N)=C\c1ccc(CC)s1 do in these assays?
PostGolgi yeast: -7; PostGolgi ctrl: 1; Cav32 inh: -0.088; DAT uptake mod: -1

How did Cc1cc(C)c2cc(C(c3nnnn3C3CCCC3)N3CCOCC3)c(=O)[nH]c2c1 (stereo not given) do in these assays?
PostGolgi yeast: -1; PostGolgi ctrl: 4; TNAP act DEA: 0.9; Cav32 inh: 1.9; Smad3 inh: -6; DAT uptake mod: -0.41

Results for O=C(Nc1ccc2nc(SCc3ccc(Cl)cc3)sc2c1)c1ccccc1C(=O)N1CCOCC1 ?
PostGolgi yeast: -5; PostGolgi ctrl: 33*; Cav32 inh: -1.1; DAT uptake mod: -7.1*

How did CN(C(=O)c1cccnc1)c1nnc(-c2ccccn2)s1 do in these assays?
PostGolgi yeast: -9; PostGolgi ctrl: 11; TNAP act DEA: 0.9; Cav32 inh: -0.77; Smad3 inh: 2; DAT uptake mod: 0.82

How did Cc1ccc(C)c(N2CCN(S(=O)(=O)c3ccc4c(c3)OCCO4)CC2)c1 do in these assays?
PostGolgi yeast: -4; PostGolgi ctrl: 22; TNAP act DEA: 0.9; Cav32 inh: -1.8; Smad3 inh: 3; DAT uptake mod: 1

How did Cc1ccc(CNC(=O)Cn2cccc2C(=O)c2ccccc2)cc1 do in these assays?
PostGolgi yeast: 27; PostGolgi ctrl: -4; Cav32 inh: -4.9*; Smad3 inh: 7; DAT uptake mod: -0.025

Results for CC(=O)/C(=C/N(C)C)Sc1ccc(C)cc1 ?
PostGolgi yeast: 0; PostGolgi ctrl: -1; Cav32 inh: -0.11; Smad3 inh: 0; DAT uptake mod: -0.19

How did O=C(CN1CCCCC1)Nc1cc(Cl)ccc1Cl do in these assays?
PostGolgi yeast: 20; PostGolgi ctrl: 1; TNAP act DEA: 0.9; Cav32 inh: -0.24; Smad3 inh: -11; DAT uptake mod: -0.14

How did CCCCCn1c(=O)c(C(=O)OCC)c(O)c2ccccc21 do in these assays?
PostGolgi yeast: 2; PostGolgi ctrl: -5; TNAP act DEA: 0.9; Smad3 inh: -1; DAT uptake mod: 0.24

What do the screens show for `CCOc1ccc(/C(O)=C2/C(=O)C(=O)N(c3nc(C)c(C)s3)C2c2ccco2)cc1` (stereo not given)?
PostGolgi yeast: 1; PostGolgi ctrl: 30; TNAP act DEA: 1.1; Cav32 inh: -5.7*; Smad3 inh: 11; DAT uptake mod: 1.4

Results for CCOC(=O)CSc1nc2ccccc2c(=O)n1Cc1ccco1 ?
PostGolgi yeast: 3; PostGolgi ctrl: 20; TNAP act DEA: 0.9; Cav32 inh: -1.4; Smad3 inh: -3; DAT uptake mod: -0.14

What do the screens show for `CCOC(=O)c1cnn(-c2sc(C(=O)OCC)c(C)c2C(=O)OCC)c1N`?
TNAP act DEA: 1; Cav32 inh: -3.3*; Smad3 inh: -9; DAT uptake mod: -2.5*

Compound activity deposited in PubChem by several laboratories.
